This passage reports survival results from PubChem BioAssay AID463173 (ICCB-Longwood Screening Facility, Harvard Medical School, 2010).

Each structure is given as a SMILES string. The campaign covered roughly 52,000 compounds. About 1,700 (3.3%) were called active. Rule as the data show it: active = survival mostly below about 52% (no sharp cut-off); inactive = mostly above about 56%. Shown is part of a subset that was picked to be rich in actives.

The subject of this assay is Wild type. Kind of assay: growth inhibition of S. aureus wild type versus tarO mutant, primary screen, teichoic acid synthesis inhibitors, RN4220, OD600 (AID 463173). The settings on record: S. aureus RN4220 wild type/DeltatarO growth, OD600, 18 h, stronger effect = lower value, screened at 18.75 µg/mL (by protocol).
Turning to `CC(=O)Nc1ccc(N=NN2CCCCC2)cc1`, the survival is 99% (inactive).
With `Clc1ccccc1C(c1nnnn1Cc1ccco1)N1CCN(Cc2ccco2)CC1` (configuration not stated), the survival is 111% (inactive).
The figure for `COc1cccc(C(=O)c2sc(Nc3ccc(C)cc3C)c(S(=O)(=O)c3ccccc3)c2N)c1` is 94% (inactive); for `CCC(Cc1ccccc1)NC(=O)Cn1ncc2c3ccccc3n(Cc3ccccc3)c2c1=O` (configuration not stated) it is 80% (inactive).
As for `CCCCCOc1ccc(/C=C/C(=O)Nc2sc(C(C)=O)c(C)c2C(=O)OCC)cc1OC`, the survival is 76% (inactive).
Regarding `Cc1ccc(C(C)C)c(OCC(O)CN2CCN(c3ccccc3F)CC2)c1` (configuration not stated), the survival was -3% (active).
As for `NS(=O)(=O)c1ccc(CCNC(=O)CCn2c(=O)c3cccn3c3cccnc32)cc1`, the survival is 92% (inactive).
Next, `Cc1ccc(N(CC(=O)Nc2ccc(Cl)cc2)S(=O)(=O)c2cccc3nonc23)cc1`: 125% (inactive).
Turning to `Oc1ccc(-c2nnc(SCc3ccc(Cl)cc3)o2)cc1`, the survival is 112% (inactive).
As for `CCOc1cccc2sc(NC(=O)c3ccc(S(=O)(=O)N4CCCc5ccccc54)cc3)nc12`, the survival is 88% (inactive).
Next, `CN(Cc1ccccc1)S(=O)(=O)c1nnc(NC(=O)c2ccccc2)s1`: 35% (inactive); `O=C(O)CN1C(=O)/C(=N\N2C(=O)CSC2=S)c2ccccc21`: 90% (inactive); `O=C(NCc1ccccc1)c1nc(S(=O)(=O)Cc2ccccc2)ncc1Cl`: 42% (inactive).
Next, `CCC(=O)C1=C(c2ccc(F)cc2)N(C(=O)CC)n2c(nnc2C2CCCCC2)S1`: 78% (inactive).
Next, `Cc1ccc(-n2nc(C(=O)Nc3ccc(C)c(F)c3)c(=O)n(C)c2=O)cc1`: 68% (inactive).
Regarding `CC1CCN(S(=O)(=O)c2ccc3c(ccc(=O)n3CC(=O)NCc3ccccc3)c2)CC1`, the survival was 22% (inactive).
The figure for `Cc1cccc(NC(=O)c2oc3ccccc3c2NC(=O)c2cc(=O)c3cc(Cl)ccc3o2)c1` is 85% (inactive); for `CC(C)Nc1nc(C#N)nc(NC(C)C)n1` it is 130% (inactive); for `Cc1cccc(-c2nc3c4ccccc4nc(NCc4ccc(Cl)cc4)n3n2)c1` it is 47% (inactive).
Next, `CNS(=O)(=O)c1cn(CC(=O)N2CCN(c3ccc(OC)cc3)CC2)cc1S(=O)(=O)NC`: 69% (inactive); `CCOC(=O)c1cnc2c(ccc3ccccc32)c1Nc1ccc(N(C)C)cc1`: 0% (active); `Cc1nc2ccn(Cc3cccs3)c(=O)c2cc1C(=O)NCc1ccc(Cl)cc1`: 22% (inactive).
The figure for `COc1ccc(CNC(=O)c2cnn(-c3ccccc3)c2-n2cccc2)cc1OC` is 126% (inactive).
For `Cc1ccccc1-c1ncnn1-c1sc2c(c1C#N)CCCCC2`, the survival is 65% (inactive).
Next, `COc1ccc(OC)c(NC(=O)N2CCC(CN3CCCCC3)CC2)c1`: 70% (inactive); `CCOc1ccc(-c2nc(Cn3c(=O)cc(C)c4c(C)nn(-c5ccc(C)cc5)c43)c(C)o2)cc1`: 87% (inactive); `CCN(CCCNC(=O)c1nn(-c2ccc(C)cc2)c(=O)c2c1c1ccccc1n2C)c1ccccc1`: 82% (inactive).
The figure for `COc1ccc(CCNC(=O)CN(c2cc(C(F)(F)F)ccc2Cl)S(C)(=O)=O)cc1` is 68% (inactive); for `Cc1cccc(NC(=O)CSc2nc3c([nH]c4ccccc43)c(=O)n2-c2ccc(F)cc2)c1C` it is 22% (inactive); for `CCOc1ccc(C(=O)Nc2ccc(OCc3cc(=O)n4cccc(C)c4n3)cc2)cc1` it is 14% (active).
For the compound `CCOc1ccc(NS(=O)(=O)c2ccc3[nH]cc(C(=O)NCc4ccccc4)c(=O)c3c2)cc1`, the survival is 74% (inactive).
As for `CCOC(=O)C1CCN(c2cc(C)nc3c(-c4ccccc4OC)c(C)nn23)CC1`, the survival is 82% (inactive).
The figure for `CCn1cc(C(=O)NCCc2ccccc2)c(=O)c2cc(S(=O)(=O)N3CCOCC3)ccc21` is 85% (inactive).
Next, `CCOC(=O)c1ccc(CN(Cc2ccc(Cl)cc2Cl)S(=O)(=O)c2cccc(Cl)c2)cc1`: 73% (inactive); `COc1ccc(N2CCN(c3ccc(-c4nc(-c5ccccc5C)no4)cc3[N+](=O)[O-])CC2)cc1`: 88% (inactive); `COC(=O)C1(C)NC(c2ccccc2C)C2C(=O)N(C)C(=O)C21` (configuration not stated): 98% (inactive).
Next, `Cc1cccc(NC(=O)c2c(NC(=O)C(F)(F)F)sc3c2CCCCC3)c1`: -3% (active); `CC1CCN(C(=O)Cn2c(SCC(=O)NC(C)(C)C)nc3ccccc32)CC1`: 102% (inactive).
As to `COc1ccc(NC(=O)c2ccco2)cc1NC(=O)COc1cc(C)ccc1C(C)C`, the survival was 85% (inactive).
For `CCCn1c2ccccc2c2cnn(CC(=O)N3CCN(c4ccccc4F)CC3)c(=O)c21`, the survival was -6% (active).
Next, `Nc1nn(-c2ccccc2)nc1C(=O)OCc1ccc(Cl)cc1`: 59% (inactive); `Cc1cccc(NC(=O)c2c(NC(=O)c3ccccc3)sc3c2CCC3)c1`: 80% (inactive).
The figure for `COc1ccc(C(=O)NCC(c2ccco2)S(=O)(=O)c2ccc(F)cc2)cc1` (configuration not stated) is 74% (inactive).
`O=C(Cn1nnc2sc3c(c2c1=O)CCCC3)Nc1ccc(F)c(Cl)c1`: the survival was 33% (inactive).
The figure for `Fc1ccc(-c2nc(-c3cccs3)c(-c3cccs3)[nH]2)cc1` is 79% (inactive); for `COC(=O)c1ccc(NS(=O)(=O)c2ccc3[nH]c4c(c3c2)CCCCC4)cc1` it is 119% (inactive).
The figure for `Cc1cccc(/C=N/NC(=O)c2ccccn2)c1O` is 18% (inactive); for `Cc1ccc(Cn2c(Cc3ccccc3)nc3ccccc32)cc1` it is -1% (active).
The figure for `O=C(Nc1ccccc1C(=O)NCc1ccccc1)c1ccco1` is 112% (inactive); for `COC(=O)CCc1sc(Nc2ccc(OC)cc2)nc1-c1ccc(OC)cc1` it is 77% (inactive); for `CC(=O)Nc1ccc(NC(=O)c2ccc3c(c2)NC(=O)c2ccccc2S3)cc1` it is 138% (inactive).
Consider `COc1ccc2cc3cc(C(=O)NCc4ccccc4OC)oc3nc2c1`, for which the survival is 80% (inactive).
The figure for `O=C(NCCCc1nc2ccccc2n1Cc1ccccc1F)c1ccco1` is 92% (inactive); for `CCOC(=O)CSc1nc2cc3c(cc2c(=O)n1CCCCCC(=O)NCc1ccc(OC)cc1)OCO3` it is 71% (inactive); for `CCOC(=O)C1(C)C=C(Nc2cccc(C)c2)C(=O)N1c1ccccc1` (configuration not stated) it is 51% (inactive).
Next, `Cc1nn(-c2ccccc2)c2sc(C(=O)Nc3ccc(Br)cc3)cc12`: 52% (inactive); `Cc1ccc(-n2ncc3c(NCc4ccccc4)ncnc32)cc1C`: 67% (inactive).
Next, `CC(NC(=O)C(=O)Nc1c2c(nn1-c1ccccc1)CSC2)c1ccccc1` (configuration not stated): 55% (inactive).
On to `COc1ccc2c(c1)c1c(c(=O)n(CCc3ccccc3)c(=O)n1Cc1cccc(F)c1)n2C`, for which the survival was 63% (inactive).
The figure for `COc1ccccc1OC(C)C(=O)Nc1cccc(-c2nc3ccccc3o2)c1` (configuration not stated) is 3% (active); for `CC1=C(C(=O)Nc2cccc(C(F)(F)F)c2)C2(CCCCCC2)OC1=O` it is 0% (active).
The figure for `Cc1ccc2nc(COc3ccccc3NC(=O)c3ccccc3F)cc(=O)n2c1` is 80% (inactive).
The figure for `Cc1cccc(-c2noc(-c3cccnc3NCc3ccccc3Cl)n2)c1` is 79% (inactive); for `O=C(Cn1c(=O)oc2cc(S(=O)(=O)N3CCCC3)ccc21)NCc1ccc(Cl)cc1` it is 138% (inactive).
In the case of `O=C(Oc1ccccc1Cl)c1cc(-c2ccc3c(c2)OCCO3)on1`, the survival is -7% (active).
Next, `COC(=O)c1ccc(Cl)cc1NC(=O)NC(C)c1c(-n2cccc2)sc(C)c1C` (configuration not stated): 12% (active); `COc1ccc(Br)cc1CNC(=O)c1nn(-c2ccc(C)cc2)c(=O)c2c1c1ccccc1n2C`: 126% (inactive); `CN(C(=O)c1c2c(nc3ccccc13)C(=O)N(C1CCCCC1)C2)c1ccc(F)cc1`: -3% (active).
As to `COc1ccc2c(c1)c1c(c(=O)n(CCc3ccccc3)c(=O)n1Cc1ccc(Cl)cc1)n2C`, the survival was 63% (inactive).
Next, `CCc1ccc(-c2cc(C)no2)cc1S(=O)(=O)Nc1ccc(Cl)cn1`: -1% (active); `CCCc1cc(=O)oc2cc(C)c3c(-c4cccc(OC)c4)coc3c12`: 74% (inactive).
The figure for `O=C(Nc1ccc(N2CCN(CCOc3ccc(Cl)cc3)CC2)c(C(=O)O)c1)c1ccc(F)cc1` is -3% (active); for `COc1cccc(N2CC(NC(=O)COc3ccc4ccccc4c3)CC2=O)c1` (configuration not stated) it is 94% (inactive); for `O=C(Nc1ccccc1C(F)(F)F)N1CC=C(c2c[nH]c3ccccc23)CC1` it is 127% (inactive).
The figure for `CCOc1ccc(CCNC(=O)c2csc3c2CCCCC3)cc1` is 81% (inactive); for `N=c1n(CCN2CCCCC2)c2ccccc2n1CC(O)COc1ccc(Cl)cc1Cl` (configuration not stated) it is -3% (active).
On to `COc1ccccc1Nc1ncnc2c1nc1n2CCCCC1`, for which the survival is 133% (inactive).
For the compound `Cc1ccc(C2=NN(CC(=O)NCCN(CC(C)C)CC(C)C)C(=O)CC2)cc1`, the survival is 129% (inactive).
The figure for `CCc1cc(=O)[nH]c(SCc2nc(-c3ccc(C(F)(F)F)cc3)no2)n1` is 0% (active).
Next, `COc1ccc(Cn2c(=O)sc3ccccc32)cc1`: 111% (inactive); `CCOC(=O)c1cnc2c(C)cc(Cl)cc2c1NCCc1ccc(OC)c(OC)c1`: 48% (inactive).
The figure for `COc1ccc(CCNC(=O)CN2C(=O)COc3ccc(C)cc32)cc1OC` is 71% (inactive); for `CC1CCN(c2nc3ccccc3nc2C(F)(F)F)CC1` it is 78% (inactive); for `Cc1ccccc1OCc1nc2ccccc2n1Cc1ccccc1Cl` it is 0% (active).
Regarding `NC(=S)N/N=C/c1ccccc1OCC(=O)O`, the survival is 96% (inactive).
The figure for `CCn1c2c(c(=O)n3ncc(C(=O)Nc4ccc(Cl)cc4C)c13)CN(Cc1ccc(OC)cc1)CC2` is 76% (inactive); for `O=C(CN1C(=O)C2(SCC(=O)N2c2cccc(F)c2)c2ccccc21)NCc1ccccc1Cl` (configuration not stated) it is 80% (inactive).
Next, `Cc1nn(C(=O)c2ccc(Br)cc2)c(C)c1S(=O)(=O)N1CCOCC1`: 71% (inactive); `CCCCN(C)CC(O)Cn1cc(/C=C/C(=O)c2ccc(C)cc2)c2ccccc21` (configuration not stated): 15% (active); `CCOC(=O)Cn1c(=O)n(CC2CCCO2)c2nc(-c3ccccc3)nc(C(N)=O)c21` (configuration not stated): 56% (inactive).
Turning to `Cc1ccc(NC(=O)Cn2c(=O)n(Cc3ccccc3)c(=O)c3sc4ccccc4c32)cc1`, the survival is 93% (inactive).
Next, `COc1ccc(CNC(=O)CSc2ncc3c(n2)-c2ccc(Cl)cc2N(Cc2ccccc2)S3(=O)=O)cc1`: 22% (inactive); `CC1CCN(CC2CCN(C(=O)NCc3ccc(F)cc3)CC2)CC1`: 78% (inactive); `COC(=O)c1cccnc1-n1c(=O)c2cccnc2n(CC(=O)Nc2ccccc2F)c1=O`: 84% (inactive).
The figure for `O=C(Nc1cc(-c2nc3ccccc3o2)ccc1Cl)c1ccc(Br)o1` is 65% (inactive); for `CCCN(C(=O)c1cc2c(Cl)nc3ccccc3c2s1)c1cccc(C)c1` it is 1% (active); for `CCCc1cc(=O)[nH]c(SCc2nc(-c3ccc(C)cc3)no2)n1` it is 73% (inactive).
